Assay results reported in PubChem BioAssay (NCI).
Compounds without any hit were thinned out: in the full panel of roughly 83,000, 20% have a hit.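 Results are percent growth after 48 hours of single-concentration exposure. 100 means growth as in untreated cells, lower positive values show inhibition; negative values down to -100 show cell death.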 The source made the active and inactive calls. How the source made its calls: active means growth percent below 10; inactive means the rest.

These molecules were tested on OVCAR-5 ovarian (assay: NCI-60 one-dose screen, 48 h (100 = growth as untreated, 0 = no growth, -100 = all killed)). Settings: 10 µM unless noted.

Q: How did the growth turn out when COC(=O)c1cccc2c1N(C)c1c(cccc1C(=O)OC)CC2 was run?
A: 98.7% (inactive)

Q: For COc1ccc(/C=C2\N=C(c3ccccc3)N(C(=O)c3ccccc3O)NC2=O)cc1, which growth is on record?
A: 98.5% (inactive)

Q: How did the growth turn out when c1cc2[nH]ncc2cc1-c1nc2ccc3[nH]ncc3c2c2c1CCC2 was run?
A: 91.7% (inactive)

Q: O=C(Oc1ccccc1[N+](=O)[O-])C1CCCN1C(=O)OCc1ccccc1 (centres undefined) was tested. Which growth did it give?
A: 109% (inactive)

Q: For COc1ccc(CCNC2=CC(=O)CCC2)cc1OC, which growth is on record?
A: 105% (inactive)

Q: Which growth does the source give for O=C(Nc1ccncc1)C(=O)c1cn(S(=O)(=O)c2ccc(Cl)cc2)c2ccccc12 here?
A: 64.7% (inactive)

Q: Which growth does the source give for O=C(Nc1cccc(-n2cc(-c3ccncc3)c(-c3ccc(Cl)c(O)c3)n2)c1)Nc1ccc(Cl)c(Cl)c1 here?
A: 56.4% (inactive)

Q: O=C(Nc1ccncc1)C(=O)c1cn(S(=O)(=O)c2ccccc2F)c2ccccc12 was tested. Which growth did it give?
A: 69.3% (inactive)

Q: O=C(c1ccccc1)C1OC1c1ccc([N+](=O)[O-])cc1 (centres undefined) was tested. Which growth did it give?
A: 102% (inactive)

Q: Cc1ccc(Cc2c(C=O)nc(N)[nH]c2=O)c2ccccc12 was tested. Which growth did it give?
A: 117% (inactive)

Q: CCN(CC)CCOC(=O)C(c1ccccc1)(c1ccccc1)C(C)C was tested. Which growth did it give?
A: 87.2% (inactive)

Q: With COc1ccc(C(=O)N2NC(=O)/C(=C/c3cn(-c4ccccc4)nc3-c3ccccc3)N=C2c2ccccc2)cc1 as the molecule, how does the growth read?
A: 111% (inactive)

Q: CC(C)(C)OC(=O)NC(CSCc1ccccc1)C(=O)ON1C(=O)CCC1=O (centres undefined) was tested. Which growth did it give?
A: 106% (inactive)

Q: With COc1ccc(C2=C(c3cc(OC)c(OC)c(OC)c3)C(=O)CC2)cc1 as the molecule, how does the growth read?
A: 33.1% (inactive)

Q: For COc1ccc(C(=O)N2NC(=O)/C(=C/c3ccccc3F)N=C2c2ccccc2)cc1, which growth is on record?
A: 108% (inactive)

Q: Which growth does the source give for C/C(=C\c1ccc(OCC(=O)O)c(Cl)c1Cl)[N+](=O)[O-] here?
A: 113% (inactive)

Q: For COc1ccc(-c2cc3c(OC)c(OC)c(OC)cc3oc2=O)cc1, which growth is on record?
A: 74% (inactive)

Q: How did the growth turn out when COc1ccc(Nc2ncccc2C(=O)NCc2cn(Cc3cccc(Oc4ccccc4)c3)nn2)c(OC)c1 was run?
A: 51.1% (inactive)

Q: How did the growth turn out when CC(=O)Nc1scc[n+]1Cc1ccccc1 was run?
A: 110% (inactive)

Q: How did the growth turn out when COc1cc2c(c(OC)c1OC)-c1ccc(N)c(=O)cc1[C@@H](NC(C)=O)CC2 was run?
A: 40.5% (inactive)

Q: For O=C([O][Sn]([O]C(=O)c1ccccn1)([c]1ccccc1)[c]1ccccc1)c1ccccn1, which growth is on record?
A: 94.9% (inactive)

Q: How did the growth turn out when COC(OC)c1ccccc1 was run?
A: 107% (inactive)

Q: With Fc1ccc(Nc2nc(NCCNc3ccnc4cc(Cl)ccc34)nc(N3CCOCC3)n2)cc1 as the molecule, how does the growth read?
A: 105% (inactive)

Q: For COc1ccc(-c2nc3sc(-c4cc(OC)c(OC)c(OC)c4)nn3c2/C=C2/C(=O)Nc3ccc(F)cc32)cc1, which growth is on record?
A: 3.01% (active)

Q: Cc1ccc(S(=O)(=O)n2cc(C(=O)C(=O)Nc3ccncc3)c3ccccc32)cc1 was tested. Which growth did it give?
A: 57.6% (inactive)

Q: COc1ccc(Nc2ncccc2C(=O)NCc2cn(Cc3cccc(Oc4ccccc4)c3)nn2)cc1 was tested. Which growth did it give?
A: 75.2% (inactive)

Q: For CC1=C(C#N)C(=O)NC(C)C1 (centres undefined), which growth is on record?
A: 95.5% (inactive)

Q: Cc1cc(C2=NNC(=O)Cc3cc4c(cc32)OCCO4)cc(C)c1N was tested. Which growth did it give?
A: 75.8% (inactive)

Q: For CCOC(=O)C1=C(C)NC(C)=C(C(=O)OCC)C1(C)C, which growth is on record?
A: 99.7% (inactive)

Q: How did the growth turn out when O=C(Nc1ccncc1)C(=O)c1cn(S(=O)(=O)c2ccc(Br)cc2)c2ccccc12 was run?
A: 64.4% (inactive)

Q: With CC1CCC(C)N(C)C1 (centres undefined) as the molecule, how does the growth read?
A: 106% (inactive)

Q: With CCC(C)/C(=C\C#N)NCCCN/C(=C/C#N)C(C)CC (centres undefined) as the molecule, how does the growth read?
A: 102% (inactive)

Q: Which growth does the source give for CC1(c2ccc(Cl)cc2)OC(=O)CC(=O)O1 here?
A: 103% (inactive)

Q: How did the growth turn out when CCN(CC)CCOc1ccc(Cl)c(C)c1 was run?
A: 101% (inactive)

Q: With Nc1cccc(Cl)c1N as the molecule, how does the growth read?
A: 108% (inactive)

Q: O=[N+]([O-])c1cc(Cl)c2[nH]c3c(Cl)cc([N+](=O)[O-])cc3c2c1 was tested. Which growth did it give?
A: 9.08% (active)

Q: CSc1nc2c(c(=O)[nH]1)C(c1ccc(C)cc1)C=C(C(=O)O)N2 (centres undefined) was tested. Which growth did it give?
A: 114% (inactive)

Q: How did the growth turn out when COc1cc(/C=C/C(=O)/C=C/c2cc(OC)c3c(c2)OCO3)cc2c1OCO2 was run?
A: 107% (inactive)

Q: For Oc1ccccc1/C=N/NC(=S)NC1CC2C=CC1C2 (centres undefined), which growth is on record?
A: 109% (inactive)
